The values that follow come from the supplement of paper PMC6853941.

For the experiment, the system named is MCF10A. Briefly: perturbation Mahalanobis distance of morphological profile vs DMSO controls (Mahalanobis distance (SD units)); higher = stronger morphological change, active = 7 or more. As to conditions: 72 h. The method, then:
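MCF10A cells were seeded onto drugs dispensed acoustically into 384-well plates, using one dose per drug chosen from its human peak plasma concentration, and incubated for 72 h at 37 °C. Cells were stained for DNA, tubulin and mitochondria and imaged; 78 CellProfiler features were extracted, plate-normalised and compared with DMSO wells.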

[1] abbreviates: screen batch: Batch1_Mahalanobis_Distance.
Setting [2] is: screen batch: Batch2_Mahalanobis_Distance.

Structures are written as SMILES.

Consider `Cc1cc(C)cc(OCC2CNC(=O)O2)c1` (stereo not drawn) [Metaxalone] (38.4 µM), for which the “perturbation Mahalanobis distance” value reads like this: under setting [1], 3.33 (inactive); under setting [2], 4.58 (inactive).
On the same counts, the results for `CO/N=C(\C(=O)N[C@@H]1C(=O)N2C(C(=O)O)=C(CSc3nnnn3C)CS[C@H]12)c1csc(N)n1` [Cefmenoxime] (183.8 µM) are 3.87 (inactive) and 4.1 (inactive).
On the same counts, the results for `Cc1nnc(C(=O)NC(C)(C)C2=N/C(=C(\O)NCc3ccc(F)cc3)C(=O)C(=O)N2C)o1` [Raltegravir] (22.5 µM) are 6.75 (inactive) and 4.95 (inactive).
On the same counts, the results for `O=C1CC2(CCCC2)C(O)C(=O)N1CCCCN1CCN(c2ncccn2)CC1` (stereo not drawn) [6-Hydroxybuspirone] (0.05 µM) are 3.46 (inactive) and 3.29 (inactive).
Turning to `NC(=O)[C@@H]1CSSCCC(=O)N[C@@H](CCCCN=C(N)N)C(=O)NCC(=O)N[C@@H](CC(=O)O)C(=O)N[C@@H](Cc2c[nH]c3ccccc23)C(=O)N2CCC[C@H]2C(=O)N1` [Eptifibatide] (5.3 µM), the “perturbation Mahalanobis distance” value is, setting by setting: under setting [1], 2.23 (inactive); under setting [2], 2.48 (inactive).
With `CCN(CC)C(=O)/C(C#N)=C/c1cc(O)c(O)c([N+](=O)[O-])c1` [Entacapone] (6.6 µM), the “perturbation Mahalanobis distance” value was 1.99 (inactive) under setting [1] and 2.48 (inactive) under setting [2].
For `CC(=O)NO` [Acetohydroxamic Acid] (523.5 µM) the same measures were 4.11 (inactive) and 4.24 (inactive).
On the same counts, the results for `C[C@](N)(Cc1ccc(O)cc1)C(=O)O` [Metyrosine] (71.7 µM) are 3.87 (inactive) and 3.02 (inactive).
With `Cc1ccsc1C(=CCCN1CCC[C@@H](C(=O)O)C1)c1sccc1C` [Tiagabine] (2.7 µM), the “perturbation Mahalanobis distance” value under setting [1] is 2.46 (inactive) and the “perturbation Mahalanobis distance” value under setting [2] was 3.14 (inactive).
